The list is not random: actives were taken first. Their share in the collection is about 7.4%.
NPC1 prom act – activates the NPC1 promoter | Huh7 NPC1 promoter luciferase reporter, 24 h | Potency, µM (titrated, usually from 9.22 µM), inactives show at the top dose activation, hits mostly activators | actives 2.4% (n = 320,000) | AID 485313; note: % of control where 0% means no effect; nearly all actives have a fitted effect of over 60% in size
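Huh7 reporter cells (NPC1 promoter driving luciferase) are dosed with compound for 24 h at 37 °C, 5% CO2; luciferase detection reagent is then added and luminescence measured after 10 min at ambient temperature.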
SMN2 splice up – SMN2 splice variant enhancement; HEK293 SMN2-luciferase splicing reporter, luminescence, 30-36 h; actives 2.8% (n = 210,000); AID 1458; Potency, µM (series often up to 46.1 µM), inactives show at the top dose activity change, positive = activation, actives largely listed as activators; note: % of control where 0% means no effect; nearly all actives have a fitted effect of over 55% in size
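HEK293 cells carry an SMN2 […]–luciferase reporter in which exon 7 inclusion puts luciferase in frame. Cells were plated 10-12 h before compound addition, then incubated 30-36 h at 37C. ONE-Glo luminescence was read; sodium butyrate at 4.5 mM final served as control.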
Rab9 promoter act – activators of Rab9 promoter | Huh7 Rab9 promoter-luciferase reporter, luminescence, 24 h | Potency, µM (highest dose often 9.22 µM), for the others: top-dose activation, negative = inhibition, hits mostly activators | actives 2.8% (n = 320,000); note: % of control where 0% means no effect; nearly all actives have a fitted effect of over 60% in size
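Huh7 cells stably carrying a Rab9 promoter-luciferase reporter, 1500 cells per well in OP-MEM I with 10% FBS, treated with compound 24 hours at 37C. Luciferase activity read by luminescence after 10 minutes with Amplite reagent.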
ELG1 genotoxic – inducers of genotoxicity in HEK293T ELG1-luciferase cells | HEK293T ELG1-luciferase reporter, luminescence, 16 h | Potency, µM (doses to about 46 µM), without a hit: top-dose activity change, positive = activation, hits mostly activators | actives 1.3% (n = 330,000) | AID 504466; note: % of control where 0% means no effect; nearly all actives have a fitted effect of over 60% in size
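Reporter readout depends on ELG1 protein level, which increases with genetic stress. After 16 hr compound exposure at 37 °C, luciferase activity was quantified using ONE-Glo.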
FLuc counter – counter-screen for miR-21 project: firefly luciferase inhibitors or activators | P08659 | purified FLuc, Km substrates, luminescence inhibition | Potency, µM (top dose mostly 57.5 µM), inactives show at the top dose activity change, negative = inhibition, most hits filed as inhibitors | actives 6.9% (n = 360,000);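 note: plate controls were vehicle for no effect and reference inhibitor for full effect; nearly all actives have a fitted effect of over 55% in size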
Target sequence (P08659 whole entry, looked up): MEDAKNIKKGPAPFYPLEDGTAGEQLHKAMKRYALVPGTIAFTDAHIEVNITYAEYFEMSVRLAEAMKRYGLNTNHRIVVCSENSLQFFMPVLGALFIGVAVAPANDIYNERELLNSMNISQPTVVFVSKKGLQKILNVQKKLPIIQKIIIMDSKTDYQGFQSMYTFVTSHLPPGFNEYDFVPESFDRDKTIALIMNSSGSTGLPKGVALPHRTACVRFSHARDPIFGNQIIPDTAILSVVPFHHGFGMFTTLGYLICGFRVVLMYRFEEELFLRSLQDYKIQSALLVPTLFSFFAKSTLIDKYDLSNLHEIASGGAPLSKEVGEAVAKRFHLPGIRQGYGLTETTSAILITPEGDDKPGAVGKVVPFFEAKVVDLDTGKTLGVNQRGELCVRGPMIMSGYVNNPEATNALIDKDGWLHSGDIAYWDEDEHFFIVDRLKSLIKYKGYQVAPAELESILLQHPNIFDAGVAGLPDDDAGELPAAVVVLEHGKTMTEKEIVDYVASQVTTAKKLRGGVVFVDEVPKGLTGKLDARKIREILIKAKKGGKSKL
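Purified P. pyralis luciferase (10nM final) with 10uM D-luciferin and 10uM ATP (Km levels) in 50mM Tris acetate pH 7.5, 10mM Mg acetate, 0.01% Tween-20, 0.05% BSA; qHTS 6-point titration, ~60 µM downward; luminescence read.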
* hit, by the source's call; ? = inconclusive; · = not tested or not shown; [ ] = another dose, or the depositor's remark. Calls come from the whole dose curve; as a rule, active = well fitted curve in the direction sought with a large enough effect; inconclusive = small, poorly fitted or top-dose-only effect, or another doubt; inactive = no such curve, though single readings can be large; an effect the other way counts as inactive or inconclusive. Potency is the fitted concentration of half-maximal effect.

SMILES | NPC1 prom act | SMN2 splice up | Rab9 promoter act | ELG1 genotoxic | FLuc counter
Cc1cc(=O)n2nc(-c3ccc(C(F)(F)F)cc3)sc2n1 | ? | 11.2µM* | ? | 3.98µM* | ?
Cc1ccnc(SCC(=O)c2ccc(Br)cc2)c1C#N | 3.55µM* | 14.1µM* | 2.82µM* | 11.9% | 21.3µM*
O=C(NCCc1ccccc1)c1ccc2c(c1)OCCO2 | 0.0158µM* | · | 0.0032µM* | ? | 0.135µM*
CCNc1ncc2nc(-c3ccc(OC)cc3)c(=O)n(-c3ccc(OC)cc3)c2n1 | · | -11.8% | · | · | ·
Cc1cc(C)nc(Nc2n[nH]c(-c3cccc4ccccc34)n2)n1 | 26.1% | -12.0% | 30.0% | 3.4% | 12µM*
CCOc1ccc(S(=O)(=O)N2CCOCC2)cc1NC(=O)CN1C(=O)NC(C)(c2ccccc2)C1=O (centres undefined) | -1.9% | · | -0.7% | 1.9% | 4.1%
COc1c(CO)cc(CO)cc(CO)c1=O | · | 9.9% | · | · | ·
CCCN1CCN(CCCNC(=O)c2ccc3c(c2)sc2nc(-c4ccc(OCC)cc4)cn23)CC1 | · | -93.7% | · | · | 10.7µM*
CCNc1nc2c(c(=O)[nH]c(=O)n2C)n1Cc1ccc(F)cc1 | -0.4% | ? | -1.6% | 23.1µM* | 1.8%
Cc1ccc(CN(C(=O)COc2cccc(Cl)c2)c2ccccn2)o1 | · | · | · | · | -1.9%
Cc1cc(NC2CCCC2)n2ncc(-c3ccccc3)c2n1 | ? | · | ? | 0.164µM* | 0.213µM*
Cc1cc(=O)[nH]c2nnc(SCc3ccc(Cl)c(Cl)c3)n12 | · | · | · | · | -10.5%
CC(=O)Nc1ccc(C23CC4CC(CC(C4)C2)C3)cc1 | ? | · | 2.5% | 9.3% | 15.1µM*
c1ccc(SCc2nc3ccccc3s2)nc1 | 3.55µM* | · | 1.26µM* | ? | 4.78µM*
O=c1c2c(nc3cc(-c4ccc(F)cc4)[nH]n13)CCC2 | 2.51µM* | 7.08µM* | 3.16µM* | 18.4µM* | 8.49µM*
O=C(CSc1ccccn1)Nc1nonc1[N+](=O)[O-] | -25.1% | · | -3.5% | -20.8% | -3.7%
Cc1ccc(F)cc1N=Cc1c(O)c2ccccc2oc1=O | -4.7% | · | 1.8% | 3.4% | ?
Cc1ccc(NC(=O)Cn2nc(-c3ccco3)ccc2=O)cc1Cl | 0.7% | · | 0.3% | -0.9% | -3.3%
CCN(CC)C(=S)Nc1ccc(OC)cc1 | -1.8% | 6.2% | -3.0% | 0.9% | 2.5%
O=C(C1CCN(S(=O)(=O)c2cnc[nH]2)CC1)N1CCN(c2ccc([N+](=O)[O-])cc2)CC1 | -1.4% | · | -0.6% | 0.2% | 15.5%
Nc1[nH]nc2nc(NCc3ccccc3)c3c(c12)CCN(Cc1ccccc1)C3 | 2.4% | 25.1µM* | 2.8% | 1.5% | 4.1%
COc1ccc(/C=C(\C#N)C(=O)Nc2cccc(C)n2)cc1 | 0.5% | · | 4.8% | 2.1% | 0.953µM*
Cc1ccc(Cc2nc(-c3ccccn3)no2)cc1 | 1.78µM* | 12.6µM* | 3.16µM* | ? | 10.7µM*
CCOc1ccc2nc(NC(=O)c3cccc(-c4cc5ccccc5oc4=O)c3)sc2c1 | 22.5% | -14.4%[1.84 µM] | -1.4% | 12.8% | -16.0%
COc1ccc2cc(/C(C)=N/NC(=O)C3CC3)ccc2c1 | 2.51µM* | 15.8µM* | 2.82µM* | 18.3µM* | 2.39µM*
SMILES | NPC1 prom act | SMN2 splice up | Rab9 promoter act | ELG1 genotoxic | FLuc counter
CCN(CC)COC(=S)S | · | -12.5%[9.22 µM] | · | · | ·
O=C(c1ccccc1)c1cccc(NC(=O)c2ccco2)c1 | 25.3% | 17.9% | 3.98µM* | ? | 26.9µM*
Cc1cccc(C)c1NC(=O)CN1C(=O)c2ccccc2Sc2ncccc21 | · | · | · | · | -0.1%
CCC(NC(=O)c1cc(COc2cc(C)c(Cl)c(C)c2)on1)c1ccncc1 (centres undefined) | -5.6% | · | -0.5% | -6.4% | 2.5%
O=C(N/N=C/c1ccc[nH]1)c1ccc([N+](=O)[O-])cc1 | -1.7% | -10.1%[1.84 µM] | -7.6% | 2.4% | 15.1µM*
c1ccc(CCc2nc(-c3ccccn3)no2)cc1 | 3.16µM* | 11.2µM* | 2.24µM* | ? | 13.5µM*
COc1ccc(Cc2nnc(-c3ccccc3)o2)cc1 | 16.6% | -13.0% | ? | · | ?
COc1ccc2nc(N3CCC(C)CC3)c(C#N)cc2c1 | ? | 20µM* | 3.98µM* | ? | 10.7µM*
Cc1c(/C(O)=C2\C(=O)C(=O)N(CCN(C)C)C2c2cccs2)cnn1-c1ccccc1 (centres undefined) | 2.51µM* | -18.9% | 4.47µM* | -1.0% | ?
O=C(c1cc(-c2ccc(Cl)cc2)on1)N1CCCCCC1 | 0.794µM* | · | 1.12µM* | 4.61µM* | 1.9µM*
CC(=O)c1cccc(NC(=S)NC(=O)C(C)C)c1 | -0.5% | 13.3% | -1.2% | -0.2% | 4.2%
COc1ccc(-c2nn(Cc3ccccc3)cc2C(=O)N2CCN(c3ncccn3)CC2)cc1 | 1.4% | · | -5.2% | -1.2% | -1.5%
Cc1ccc(NC(=O)c2ccc(NC(=O)c3ccccc3)cc2)cc1C | ? | · | ? | ? | 26.9µM*
CCCc1nn(C)c(C(=O)Nc2ccc(C)c(C)c2)c1Cl | ? | 6.31µM* | 3.16µM* | ? | 10.7µM*
CC(=O)Oc1ccc(C(=O)Nc2nnc(C)s2)cc1 | 24.5% | 25.6% | 21.0% | ? | 21.3µM*
Cc1nc(NC(=O)c2cc3ccccc3o2)sc1C | -4.5% | · | ? | 0.651µM* | 1.07µM*
Cc1cc(C(=O)CNCc2ccco2)c(C)n1-c1ccc(F)cc1 | 1.58µM* | -4.9% | 2µM* | ? | 3.38µM*
O=C(/C=C/c1ccco1)Nc1nc(-c2ccc(F)c(F)c2)cs1 | 3.9% | · | 2.4% | -10.2% | ?
O=C(NCCSCc1ccco1)Nc1cccc(Cl)c1 | ? | ? | ? | 10.1% | 16.9µM*
COc1ccc(N2C(=O)c3ccccc3NC2c2ccc(OC)c(Cn3nnc4ccccc43)c2)cc1 (centres undefined) | ? | 14.1µM* | ? | 13.4% | 1.1%
CN(C(=O)CCc1nc2ccccc2s1)c1ccccc1 | -1.0% | 12.9% | -5.6% | ? | -2.9%
Cc1ccccc1-c1nnc(-c2ccc(Br)cc2)o1 | ? | ? | ? | 9.2µM* | ?
CCOC(=O)c1[nH]c(C(=O)O)c(CCN(CC)CC)c1C | -0.5% | -12.6% | -5.4% | 2.1% | 5.3%
COc1ccc(-c2cc(C(=O)N3CCCCC3)c3ccccc3n2)cc1 | 15.8% | · | 16.6% | 1.5% | 5.36µM*
O=C1NC(c2ccc(Br)cc2)Nc2sc3c(c21)CCC3 (centres undefined) | ? | -15.1% | ? | 12.3% | ?
Cc1cccc(-c2nc(C)c(CCNC(=O)C(=O)Nc3cccc(Cl)c3C)s2)c1 | · | · | · | · | -0.3%
COc1ccc([N+](=O)[O-])cc1NC1CCN(C(=O)c2cccs2)CC1 | -0.5% | · | 6.2% | 5.3% | 1.4%
Cc1cccc(-n2ncc3c(NCc4cccs4)ncnc32)c1 | 3.55µM* | 10µM* | ? | ? | 9.53µM*

Source: PubChem BioAssay (National Center for Advancing Translational Sciences (NCATS))
